High-throughput results: PubChem, National Center for Advancing Translational Sciences (NCATS)
TDP1 inh: inhibitors of human tyrosyl-DNA phosphodiesterase TDP1; Q9NUW8; recombinant TDP1, AlphaScreen DNA substrate cleavage; Potency, µM (titrated, usually from 130 µM), without a hit: top-dose activity change, negative = inhibition, usual class: inhibitors; actives 0.28% (n = 350,000); further: on the % scale 0 is the no-effect control and ±100 the full control effect; nearly all actives have a fitted effect of over 40% in size
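AlphaScreen read-out: signal falls as enzyme removes the 3' tyrosine-FITC from a 5'-biotinylated DNA oligo (15 nM, 5 min, RT). Enzyme was E. coli-made recombinant Tdp1 at 1 nM, exposed to compound for 15 min beforehand; beads 10 ug/ml, 10 min.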
ALOX12 inh: ALOX12 (human) lipoxygenase inhibition. P18054. purified 12hLO, xylenol orange hydroperoxide absorbance. Potency, µM (doses to about 108 µM), without a hit: at the highest dose activity change, negative = inhibition, actives largely listed as inhibitors. actives 1.1% (n = 580,000). AID 1671190; further: on the % scale 0 is the no-effect control and ±100 the full control effect
Target sequence (P18054 whole entry, looked up): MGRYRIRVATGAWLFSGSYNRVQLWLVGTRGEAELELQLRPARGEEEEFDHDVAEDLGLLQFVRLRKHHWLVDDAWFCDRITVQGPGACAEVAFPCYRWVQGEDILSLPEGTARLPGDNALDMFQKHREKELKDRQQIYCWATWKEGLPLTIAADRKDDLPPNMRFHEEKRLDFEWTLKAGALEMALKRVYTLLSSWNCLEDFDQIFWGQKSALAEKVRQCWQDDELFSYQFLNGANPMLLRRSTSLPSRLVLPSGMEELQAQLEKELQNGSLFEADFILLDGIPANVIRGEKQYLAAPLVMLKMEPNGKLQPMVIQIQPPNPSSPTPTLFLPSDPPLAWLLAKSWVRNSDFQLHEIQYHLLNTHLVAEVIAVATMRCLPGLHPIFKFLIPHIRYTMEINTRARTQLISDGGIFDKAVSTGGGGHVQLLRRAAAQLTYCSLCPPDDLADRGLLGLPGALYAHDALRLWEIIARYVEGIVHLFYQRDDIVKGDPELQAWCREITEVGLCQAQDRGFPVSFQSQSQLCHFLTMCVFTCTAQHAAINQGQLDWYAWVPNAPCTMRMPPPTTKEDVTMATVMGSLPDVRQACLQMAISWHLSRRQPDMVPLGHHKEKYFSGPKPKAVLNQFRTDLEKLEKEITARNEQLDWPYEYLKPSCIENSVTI
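Hydroperoxide product was detected by ferrous iron/xylenol orange as the 573 to 405 nm absorbance ratio. Arachidonic acid at 40 uM (final) was turned over for 30 min at room temperature by 150 nM human 12hLO, pH 7.0 Hepes buffer, after 15 min compound preincubation.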
ClpP mod: qHTS Assay for Activators of ClpP | ATP-dependent Clp protease proteolytic subunit (Bacillus subtilis (strain 168)), P80244 | purified B. subtilis ClpP, FRET peptide cleavage, 20 min | Potency, µM (highest dose often 57.5 µM), for the others: at the top dose activity change, negative = active | actives 1.9% (n = 340,000); active means well fitted falling curve with a large enough effect; inconclusive means small, poorly fitted or top-dose-only effect; inactive means no such curve, though single readings can be large or run the other way; further: the source files actives as falling curves though it sought activators and does not explain the sign; nearly all actives have a fitted effect of over 65% in size
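ClpP 10 microg/mL final, pH 8 Tris/KCl buffer with BSA, glycerol, Tween-20; compound pinned in; FRET-FV substrate; RT 20 min; Ex320/Em430; ΔFRET vs ADEP 5.8 microM, DMSO, no enzyme.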
PTAP TSG101 blk: blocks PTAP/TSG101 interaction to inhibit HIV-1 budding; Q99816; Fluorescence polarization, FITC-PTAP peptide / Tsg101 binding; Potency, µM (series often up to 115 µM), for inactives: top-dose activity change, negative = inhibition, usual class: inhibitors; 340,000 tested, under 10 active; active means well fitted inhibition curve with a large enough effect in the main read-out, with a control signal flat, not every such curve was filed as active; inconclusive means small, poorly fitted or top-dose-only effect, or effect the other way, or a change in a side signal; inactive means no such curve, though single readings can be large or run the other way; further: % of control where 0% means no effect
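Fluorescence polarization binding of Tsg101 binding domain (10 uM final) to FITC-labeled PTAP peptide (50 nM final) in HEPES pH 7.5 buffer with NaCl, Tween 20, EDTA, TCEP. Compounds added before peptide; binding 20 min at RT.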
Rango dissoc inh: inhibition of RanGTP-driven Rango-importin beta dissociation | AID 540253 | Biochemical FRET Rango-importin beta, RanGTP-induced dissociation | O95149+P62826 | actives 0.071% (n = 340,000) | Potency, µM (titrated, usually from 46.1 µM), for the others: at the top dose activity change, negative = inhibition; calls by dose curve; further: % of control where 0% means no effect; nearly all actives have a fitted effect of over 45% in size
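Rango (0.1 uM)–importin beta (0.25 uM) complex; RanGTP-RCC1 trigger; 45 min RT; CFP/YFP FRET read.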
Rango complex inh: prevents formation of the Rango-importin beta complex. Q14974. Rango CFP/YFP FRET sensor + importin beta, 45 min. Potency, µM (doses to about 92.2 µM), without a hit: at the highest dose inhibition of complex formation. actives 0.031% (n = 340,000). AID 540263; calls by dose curve;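 further: 0% = DMSO wells and 100% = buffer wells lacking importin beta; nearly all actives have a fitted effect of over 15% in size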
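Inhibition scored from the CFP 486 nm/YFP 530 nm FRET ratio 45 min after adding 0.125 microM importin beta to 50 nM Rango biosensor preincubated 5 min with compound (room temperature, PBS with DTT, Tween-20, BSA). No-importin wells as positive control.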
* marks the source's active call; other numbers are inactive results; i = inactive; ? = inconclusive; / = no result shown; ! = not active in a repeat; [ ] = remark or other dose. Only some compounds are listed: those with a hit (about 2.4% of all), similar ones and a draw of the others. Unless noted, the call rests on the fitted dose curve; in most records, active means well fitted curve in the direction sought with a large enough effect; inconclusive means small, poorly fitted or top-dose-only effect, or another doubt; inactive means no such curve, though single readings can be large; an effect the other way counts as inactive or inconclusive. Potency means the concentration at half of the fitted maximal effect.

SMILES | TDP1 inh | ALOX12 inh | ClpP mod | PTAP TSG101 blk | Rango dissoc inh | Rango complex inh
CCNC(=S)N/N=C(\C)c1cc2ccccc2o1 | 7% | ? | -2% | -2% | 0% | 1%
O=C(NCCC(=O)N(Cc1ccco1)C1CC1)C1CCCC1 | / | -22% | / | / | / | /
O=C(NC1C(=O)NNC1c1ccccc1)c1ccc(F)cc1 (configuration not stated) | 4% | ? | -1% | -7% | -7% | 2%
Oc1ccc(C=Nc2ccccc2-c2nc3ccccc3[nH]2)c(O)c1 | 6% | -20% | -1% | -1% | -10% | 0%
O=C(O)C1CC=CCC1C(=O)N1CCc2ccccc21 (configuration not stated) | 22µM* | ? | 0% | -5% | 2% | 1%
Cc1cc(=O)n2c3ccccc3n(CC(O)CN3CCN(CCO)CC3)c2c1C#N (configuration not stated) | 0% | -3% | / | -5% | -1% | 5%
O=C1c2ccccc2NC(c2cccc(F)c2)N1Cc1ccccc1 (configuration not stated) | / | ? | 4% | -5% | -2% | -1%
Cc1noc(C)c1CN1CC[C@@H]2OCC(=O)N(Cc3c[nH]c4ccccc34)[C@H]2CC1 | / | 13%[176 µM] | / | / | / | /
CCOC(=O)C(C)NC(=O)N1CCC2(CC1)CN(Cc1ccc(OC)cc1)C2=O (configuration not stated) | / | 41% | / | / | / | /
COc1ccccc1-c1ccc(OCCCN2CCC(C(O)(c3ccccc3)c3ccccc3)CC2)cc1 | / | 40µM* | / | / | / | /
Cc1ccc(CNC(=O)c2ccc(CSCc3cccc(C)c3)o2)cc1 | -5% | ? | -4% | / | / | /
O=C(N/N=C/c1cn(-c2ccccc2)nc1-c1ccc(F)cc1)c1ccc2c(c1)OCO2 | 5% | -18% | ? | -4% | 13% | 5%
N#Cc1ccc(C(=O)N2CCC3(CC2)CN(c2ncccn2)CC3CO)cc1 (configuration not stated) | / | 39% | / | / | / | /
CCC(=O)Nc1nnc(Sc2ccc(N(C)C)cc2)s1 | 45µM* | 0% | -1% | 1% | 0% | -3%
CNc1ncnc2sc(-c3ccccc3)cc12 | 5% | 1% | 14µM* | -1% | -11% | -2%
CC1CCCN(C(=S)SCC(=O)O)C1 (configuration not stated) | 3% | 0% | 1% | -1% | 0% | -1%
O=C1N=C(N2CCOCC2)S/C1=C\c1cccs1 | 4% | -16% | -2% | -2% | 8% | -1%
CC1=N/C(=C/c2ccco2)C(=O)O1 | 5.6µM* | -19% | / | -1% | -13% | -1%
N#Cc1c(-c2ccc(Cl)cc2)cc(-c2ccccc2)nc1SCC(=O)O | / | 11µM* | -10% | -10% | -23% | ?
Cc1ccccc1NS(=O)(=O)c1ccc2[nH]cc(C(=O)NC3CCCCC3)c(=O)c2c1 | 25µM* | 5% | -26% | / | / | /
CCCN(CCC)CCCNC(=O)c1cn(CCOC)c(=O)c2c1c1ccccc1n2C | 8% | -11% | 14µM* | -8% | 8% | 0%
Cc1[nH]c2ccccc2c1C(=O)COC(=O)c1ccccc1O | -3% | ? | 3.5µM* | 0% | 13% | 5%
O=C(CN1C(=O)NC(c2ccc(Cl)cc2)C2=C1COC2=O)Nc1ccc(F)c(Cl)c1 (configuration not stated) | / | 7.9µM* | / | / | / | /
COc1ccc(Cc2nc3ccc(C(=O)NCCc4ccncc4)cc3o2)cc1OC | 0% | 3% | 0% | -2% | 15% | -3%
CS(=O)(=O)N1CCN(C(=O)c2cc(-c3cccs3)nc3ccccc23)CC1 | 2% | -6% | 11µM* | -7% | 8% | -1%
SMILES | TDP1 inh | ALOX12 inh | ClpP mod | PTAP TSG101 blk | Rango dissoc inh | Rango complex inh
c1ccc(C(Sc2cccc3cccnc23)c2ccccc2)cc1 | / | 0% | / | / | / | /
COc1ccc(OC)c(NC(=O)Cn2cccc2-c2nc(-c3ccc4c(c3)OCO4)no2)c1 | / | 20% | / | / | / | /
CCCN(CCC)C(=O)c1cc2sc3ccccc3c2s1 | / | 5µM* | / | / | / | /
COc1cc(/C=C/C(=O)c2cccc(O)c2)cc(Cl)c1O | / | 25µM* | / | / | / | /
CN(C)C(=O)c1cc(Br)c(Br)s1 | / | 10% | / | / | / | /
CCCCN(C)C(=O)CCC(=O)NNc1nc2ccccc2c2nc(C)nn12 | 3% | -2% | 25µM*! | 0% | 29% | 4%
Cc1nn(C(C)(C)C)c(OC(=O)c2ccc3c(c2)OCO3)c1Sc1ccccc1 | -5% | 24%[57.4 µM] | 32µM* | 0% | 24% | 2%
Cn1c(-c2ccc3nc(N)sc3c2)nc2cc(N)ccc21 | ? | -15% | 10µM* | -4% | -20% | ?
Cc1ccc2nccc(C(=O)N3CCn4nc(C(=O)N5CCCC5)cc4C3)c2c1 | / | 16% | / | / | / | /
CCCCC1=CC2=CC(=O)C(C)(OC(=O)CC)C(=O)C2=CN1Cc1ccc(OC)cc1 (configuration not stated) | 13%[12.3 µM] | 0% | -3% | 4% | 8.2µM* | ?
CC(=O)NC1(C)CCN(Cc2cccc(Oc3ccccc3)c2)CC1 | / | 16µM* | / | / | / | /
C=CCNC(=S)N/N=C/c1cn(-c2ccccc2)nc1-c1ccc(OC)cc1 | 11% | 40µM* | -23% | 0% | 2% | ?
CC1Oc2ccc(NC(=O)c3ccc(F)cc3F)cc2CN(CCc2ccc(F)cc2)C1=O (configuration not stated) | / | -10% | / | / | / | /
O=C(c1ccc(Cl)cc1)N1CC2(CCN(Cc3ccc(Cl)cc3)C2)Cc2ccccc21 (configuration not stated) | / | 2µM* | / | / | / | /
COc1ccc(C(CCNCc2ccc(F)cc2)c2ccc(F)cc2)cc1 (configuration not stated) | 3% | ? | -3% | -4% | -1% | 1%
O=C(NCCN1CCC(n2c(=O)[nH]c3ccccc32)CC1)c1ccc(F)cc1 | / | 35µM* | 2% | / | / | /
CC(C)(C)c1ccc(-c2cc(C[C@H]3CNCC[C@H]3CC(=O)NCc3ccc(F)cc3)no2)cc1 | / | 22µM* | / | / | / | /
CCOc1ccc(C(=S)NC2CCCCC2)cc1OC | 4% | 22µM* | -2% | / | -11% | -5%
CN(C)S(=O)(=O)c1ccc(Cl)c(C(=O)Nc2nc3ccccc3[nH]2)c1 | 2% | 18% | / | 1% | -9% | 1%
COC(=O)c1ccccc1N(Cc1ccccc1)S(C)(=O)=O | 0% | 0% | 25µM* | 0% | -8% | -3%
CCOc1ccc(-c2ccc3nnc(SCC(=O)NCC4CCCO4)n3n2)cc1 (configuration not stated) | / | -7% | 32µM* | -1% | 7% | 0%
